Shown are actives, neighbours in structure and some others; about 3.3% of the full set was active somewhere.
IMPase cell inh: qHTS Assay for Identifying the Cell-Membrane Permeable IMPase Inhibitors. AID 901, 2007. 120,000 tested, under 10 active. inhibition (IP1 accumulation), % at 46.1 µM. CHO-M1 cells, IP1 accumulation, HTRF TR-FRET ratio; active = well fitted curve in the direction sought with a large enough effect in the signal ratio, not every such curve was filed as active; inconclusive = small, poorly fitted or top-dose-only effect, or a change in a side signal; inactive = no such curve, though single readings can be large or run the other way; the % refers to the signal ratio;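 note: cells stimulated with carbachol in lithium chloride buffer; plate controls were DMSO basal wells for no effect and reference inhibitor wells for full effect; higher means more IMPase inhibition seen as more IP1 and lower FRET ratio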
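Measured: the HTRF emission ratio (665/620 nm) plus the 620 nm donor channel, each fitted to the Hill equation to give AC50. Cells were CHO-M1 given compounds up to 46 uM and a 30 min carbachol stimulation at 37C.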
PNC inhibitor: High Content Assay for Compounds that inhibit the Assembly of the Perinucleolar Compartment; PC3M PTB-GFP, PNC prevalence imaging, 16 h; hits give low values; activity change (PNC), negative = inhibition, % at 10 µM; hit rate 3.1% among 140,000;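 active = readout at or below -70, meaning at least 70% loss of cells showing the perinucleolar compartment, a nuclear body marking cancer cells; inconclusive = readout between -30 and a set limit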;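 note: plate controls were DMSO wells for no effect and camptothecin positive control wells for full effect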
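PC3M cells stably expressing PTB-GFP, 750–1000 cells/well, treated 16 h at 37 °C with compound (23 nl of library stock), in duplicate. After paraformaldehyde fixation and Hoechst stain, imaged at 20x; PNC prevalence scored by image analysis.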
ALOX12 inhib: qHTS Assay for Inhibitors of 12-hLO (12-human lipoxygenase). Polyunsaturated fatty acid lipoxygenase ALOX12 (Homo sapiens), P18054. purified 12-hLO, xylenol orange hydroperoxide absorbance. Potency, µM (doses to about 57.1 µM), without a hit: at the highest dose activity change, negative = inhibition, usual class: inhibitors. hit rate 0.12% among 150,000. AID 1452, 2008; note: potency is the fitted concentration of half-maximal effect; % is set by controls: 0 for no effect and ±100 for the full control effect; nearly all actives have a fitted effect of over 55% in size
Target sequence (P18054 whole entry, looked up): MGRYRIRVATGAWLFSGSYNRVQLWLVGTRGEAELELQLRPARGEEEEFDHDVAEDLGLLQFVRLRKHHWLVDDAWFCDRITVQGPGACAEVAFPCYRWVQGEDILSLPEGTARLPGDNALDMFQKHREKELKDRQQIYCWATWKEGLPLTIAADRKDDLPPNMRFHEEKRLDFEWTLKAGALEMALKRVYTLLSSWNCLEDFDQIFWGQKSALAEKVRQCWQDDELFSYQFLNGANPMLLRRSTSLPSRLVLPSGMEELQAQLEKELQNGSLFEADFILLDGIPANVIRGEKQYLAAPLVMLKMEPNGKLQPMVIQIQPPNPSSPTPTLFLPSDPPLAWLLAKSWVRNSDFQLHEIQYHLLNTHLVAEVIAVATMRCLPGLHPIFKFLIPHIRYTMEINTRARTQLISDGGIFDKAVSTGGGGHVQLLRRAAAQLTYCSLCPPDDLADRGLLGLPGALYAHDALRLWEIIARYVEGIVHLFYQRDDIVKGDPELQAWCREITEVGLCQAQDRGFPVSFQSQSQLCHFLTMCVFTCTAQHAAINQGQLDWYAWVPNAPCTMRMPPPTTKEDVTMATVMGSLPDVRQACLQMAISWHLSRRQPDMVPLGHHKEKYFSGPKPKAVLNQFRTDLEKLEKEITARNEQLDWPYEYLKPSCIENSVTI
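Purified human 12hLO (150 nM final) was preincubated with compounds for 15 min at room temperature in 25 mM Hepes pH 7.0, 0.01% Triton X-100, then reacted with 40 uM arachidonic acid for 30 min. Hydroperoxide was detected with ferrous iron/xylenol orange.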
HTT ATP protect: qHTS Multiplex Assay to Identify Dual Action Probes in a Cell Model of Huntington: Cytoprotection (ATP); PC12 HTT-Q103 induced, cytoprotection, ATP luminescence, 40 h; Potency, µM (doses to about 56.4 µM), inactives show cytoprotection (ATP increase), actives largely listed as activators; hit rate 0.14% among 230,000; note: potency is the fitted concentration of half-maximal effect; % of control where 0% means no effect; nearly all actives have a fitted effect of over 45% in size
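ATP quantification (ATPlite) reports survival of PC12 cells in which tebufenozide, 100 nM final, switches on Htt exon 1 with 103 glutamines linked to GFP; compounds are titrated.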
HTT aggregate: qHTS Multiplex Assay to Identify Dual Action Probes in a Cell Model of Huntington: Aggregate Formation (GFP). PC12 HttQ103-GFP aggregates, Acumen cytometry, 40 h. Potency, µM (highest dose often 46.1 µM), without a hit: top-dose activity change, negative = inhibition, usual class: inhibitors. hit rate 1.1% among 220,000. AID 1688, 2009; note: potency is the fitted concentration of half-maximal effect; % is set by controls: 0 for no effect and ±100 for the full control effect; nearly all actives have a fitted effect of over 60% in size
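Read-out: GFP aggregate count by laser scanning cytometer (488 nm excitation, 500-530 nm emission, 1–25 µm objects >6 SD above background). Cells: PC12, inducible HTTex1-Q103-GFP, 100 nM tebufenozide; compounds titrated.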
NPSR antagonist: qHTS Assay for Antagonists of the Neuropeptide S Receptor: cAMP Signal Transduction; Potency, µM (highest dose often 38.3 µM), without a hit: at the highest dose activity change, negative = inhibition, actives largely listed as inhibitors; hit rate 1% among 220,000; CHO-NPSR cells, cAMP TR-FRET, antagonist mode; AID 1461, 2008; Q6W5P4; note: potency is the fitted concentration of half-maximal effect; % is set by controls: 0 for no effect and ±100 for the full control effect; nearly all actives have a fitted effect of over 50% in size
* = called active by the depositor; ? = inconclusive; / = no result shown; ! = a repeat was not active; [ ] = another dose, or the depositor's remark. Unless noted, calls come from the whole dose curve; as a rule, active = well fitted curve in the direction sought with a large enough effect; inconclusive = small, poorly fitted or top-dose-only effect, or another doubt; inactive = no such curve, though single readings can be large; an effect the other way counts as inactive or inconclusive.

SMILES	IMPase cell inh	PNC inhibitor	ALOX12 inhib	HTT ATP protect	HTT aggregate	NPSR antagonist
CCOC(=O)C1CCN(C(=O)c2cccc(NS(=O)(=O)c3ccc(F)c(F)c3)c2)CC1	/	/	/	-34%	-11%	-9%
COc1ccc(-c2nc3ccc([N+](=O)[O-])cc3[nH]2)cc1	/	?	-1%	2%[0.074 µM]	?	-10%
COc1cccc(C2c3c(oc4ccc(Cl)cc4c3=O)C(=O)N2c2cc(C)on2)c1OC (stereo not drawn)	-6	-136*	0%	-9%[0.074 µM]	29%	-21%[46.1 µM]
CS(=O)(=O)c1nc(-c2ccccc2)cc(C(F)(F)F)n1	10	-100*	-6%	?	4.5µM*	10µM*
N#Cc1nc(-c2ccco2)oc1NCc1ccc(F)cc1	0	-82*	-5%	-19%[0.074 µM]	1%	-22%[46.1 µM]
O=C(CNC(c1ccccc1)c1ccccc1)Nc1c(F)cccc1F	/	-5	1%	1.3µM*	-10%	-13%
O=C(CSc1oc(-c2ccccc2)nc1S(=O)(=O)c1ccc(F)cc1)NCC1CCCO1 (stereo not drawn)	-4	-100*	0%	-3%[10 µM]	-13%	7%[46.1 µM]
O=C(c1csc2ccccc12)n1cccn1	1	-87*	-2%	-13%[0.074 µM]	0%	-2%[46.1 µM]
COc1cccc(C2CC(C(F)(F)F)n3ncc(C(=O)NCc4ccco4)c3N2)c1 (stereo not drawn)	1	-28	2%	1%[0.074 µM]	2.8µM*	-12%[46.1 µM]
Cc1cnc(CNc2ncncc2-c2ccccc2C(F)(F)F)cn1	/	/	-11%	-4%	/	/
Cc1ccc2nc(SCC(=O)Nc3cc(C(F)(F)F)ccc3N3CCOCC3)[nH]c2c1	-9	-104*	-9%	-69%[10 µM]	30%	28%[46.1 µM]
Cc1cc(NS(=O)(=O)c2ccc(NC(=O)C(CC(C)C)N3C(=O)c4ccccc4C3=O)cc2)nc(C)n1 (stereo not drawn)	1	10	-7%	0%	2%	-4%[46.1 µM]
COc1cc(/C=C2\SC(=O)NC2=O)ccc1Oc1ccc([N+](=O)[O-])cc1[N+](=O)[O-]	/	/	/	26%	-19%	10µM*
O=c1c2ccccc2nc(SCCN2CCCCC2)n1CCc1ccccc1	/	/	/	3%[10 µM]	6%[9.22 µM]	19%
CN(C)c1ccc(C(=O)OCC(=O)c2cccs2)cc1	/	-113*	-3%	6%[10 µM]	3%	-2%
O=C(CSc1nccn1-c1ccccc1)Nc1ccc2c(c1)OCO2	0	-21	-17%	-11%	1%	?
O=C(CCl)Nc1cc2[nH]c(=O)[nH]c2cc1Br	/	/	/	-140%	?	3%
Cc1cc(C)nc(SCc2ccc([N+](=O)[O-])cc2)n1	/	/	/	17%[10 µM]	0%[9.22 µM]	38%
COc1ccc2c(c1)-c1c(ssc1=S)C(C)(C)N2C(=O)CSC1=NCCS1	9	29	-17%	31%[10 µM]	11µM*	-23%[46.1 µM]
c1ccc2c(c1)[nH]c1c(N3CCOCC3)ncnc12	2	-119*	4%	-2%	-29%	-12%[46.1 µM]
Cc1ccccc1C1=NC(C(F)(F)F)(C(F)(F)F)c2c(n(C)c(=O)n(C)c2=O)N1	/	?	1%	5%[10 µM]	-3%	27%
O=C(Nc1c2c(nn1-c1ccc(F)cc1)CS(=O)C2)c1ccc(S(=O)(=O)N2CCOCC2)cc1 (stereo not drawn)	/	/	/	-3%	5%	22%
O=C1NC(=O)C(c2ccccc2[N+](=O)[O-])=C1Nc1ccc(O)c(Cl)c1	-3	/	-8%	13µM*!	/	-26%[46.1 µM]
CCCn1c(CN2CCN(c3cccc(Cl)c3)CC2)nc2c1c(=O)n(C)c(=O)n2C	4	15	5%	-128%	5.6µM*	-16%[46.1 µM]
COC(=O)C(Cc1ccccc1)N1CCS(=O)(=O)CC1 (stereo not drawn)	/	/	/	-22%	8%[9.22 µM]	5%
SMILES	IMPase cell inh	PNC inhibitor	ALOX12 inhib	HTT ATP protect	HTT aggregate	NPSR antagonist
CCOC(=O)CC(=O)CSc1nc(C)nc2c1oc1ccccc12	1	36	-11%	-6%	1.1µM*	-1%[46.1 µM]
O=C(CCl)N(c1ccccc1)C1CCS(=O)(=O)C1 (stereo not drawn)	0	0	5%	13%[10 µM]	8.9µM*	-1%
Cc1ccc(NCc2nc3ccccc3n2CCOc2ccccc2)cc1	/	-21	-15%	25%[10 µM]	10%	-4%
C[C@H]1CC[C@@H]2N(C1)C[C@H]1[C@@H]3C[C@H]4[C@@H](C/C(=N\O)[C@H]5C[C@@H](O)CC[C@@]54C)[C@@H]3CC[C@H]1[C@]2(C)O	/	/	/	-12%	/	/
Cc1ccccc1NC(=O)c1sc2nc3c(cc2c1N)CCCC3	2	/	/	/	/	/
O=C(NCSc1ccnc(SCNC(=O)c2ccc(F)cc2)n1)c1ccc(F)cc1	-21	-97*	6%	12%[10 µM]	16%	-6%[46.1 µM]
CSc1nc2sc3c(c2c(=O)n1-c1ccccc1)CCC(C(C)(C)C)C3 (stereo not drawn)	-6	/	/	/	/	/
N#Cc1nc(Cl)c(Cl)c(NN)c1Cl	/	/	/	7%[10 µM]	4%[9.22 µM]	2%
Cc1ccc(-c2cc(C(F)F)n3ncc(C(=O)N4CCN5CCCC5C4)c3n2)cc1 (stereo not drawn)	21	-4	-5%	4%	12%	-22%[46.1 µM]
Cc1ncc(CN2CCN(CCc3ccccc3)C(CCO)C2)s1 (stereo not drawn)	/	/	/	11%[10 µM]	-6%[9.22 µM]	-9%
CC(C)NC(=O)N1CCCC2(CCN(C(=O)c3ccco3)CC2)C1	/	/	-4%	-15%	/	/
COc1ccc(Oc2ncc3nc(-c4ccc(F)cc4)c(=O)n(CCC#N)c3n2)cc1	/	/	/	17%	/	/
CCC(COC(=O)Nc1cccc(C)c1)NC(=O)OCC(C)C (stereo not drawn)	5	?	-2%	-35%	10µM*	-7%[46.1 µM]
Cc1ccc(NS(=O)(=O)c2ccc(C(=O)N3CCN(c4ncccn4)CC3)cc2)cc1	/	/	/	-92%	2.5µM*	-6%
CC1(C)CC(=O)C=C(NCCN2CCN(C(=O)Nc3ccccc3)CC2)C1	8	?	1%	7%[10 µM]	5.6µM*	-9%[46.1 µM]
NC(N)=NCCCC(=O)O	/	/	-3%[11.4 µM]	11%[10 µM]	/	/
CCCCCSc1ncnc2c1sc1nc(N3CCOCC3)c3c(c12)CCCC3	2	/	/	/	/	/
O=C(Cn1cncn1)c1ccccc1	/	/	/	-1%[10 µM]	-3%[9.22 µM]	4%
O=C(N/C(=C/c1ccc(Cl)cc1)C(=O)N1CCCC1)c1ccccc1	/	/	/	3%[10 µM]	15%[9.22 µM]	3%
Cc1ccccc1NC(=O)CSc1nnc(Cc2ccccc2)o1	2	-100*	2%	?	5%	-7%[46.1 µM]
O=[N+]([O-])c1cccc2c[nH]nc12	5	/	-14%	-58%[1.9 µM]	/	/

Screening data (PubChem)
